Common to all, as to test: yeast three-hybrid, YBZ-1, SC-Leu-His + 0.5 mM 3-AT, 4 days
Common to all, as to details: tags: N-Gal4 AD-HA kept; label: inside an RPR1-promoter hybrid RNA with tandem MS2 sites; ssRNA

For one experiment, the target named is PUM1 PUF domain R1-TGE (Homo sapiens, UniProt Q14671 828-1176, S863T;R864G;Q867E). The gist of the method: (§1)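 The interaction score is the log change in how often each variant appears, from input to selection. Frequencies came from PCR-amplified, Illumina-sequenced repeat regions of Pumilio-1 PUF domain libraries grown in strain YBZ-1 (LexA–MS2 coat fusion, HIS3 reporter) alongside matching RNA elements. Input plates were SC-Leu and selection plates were SC-Leu-His + 0.5 mM 3-AT, each for four days, and the log2 calculation used a pseudocount of 1 where a variant was absent.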

Another experiment deals with T1, PUM1 PUF domain R6-QRR (Homo sapiens, UniProt Q14671 828-1176, N1043Q;Y1044R;Q1047R).
T1 sequence: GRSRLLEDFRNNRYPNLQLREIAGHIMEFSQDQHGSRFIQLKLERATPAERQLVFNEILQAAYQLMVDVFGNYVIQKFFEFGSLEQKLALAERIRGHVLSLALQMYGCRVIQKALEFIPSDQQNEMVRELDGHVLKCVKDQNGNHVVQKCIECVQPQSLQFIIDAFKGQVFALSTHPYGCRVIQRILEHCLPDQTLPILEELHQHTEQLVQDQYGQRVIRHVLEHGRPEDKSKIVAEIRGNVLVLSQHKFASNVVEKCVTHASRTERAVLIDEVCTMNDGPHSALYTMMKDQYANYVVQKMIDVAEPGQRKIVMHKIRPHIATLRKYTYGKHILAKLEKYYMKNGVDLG
The gist of the method:
as §1

In the next experiment the target is PUM1 PUF domain R7-RRQ (Homo sapiens, UniProt Q14671 828-1176, S1079R;N1080R;E1083Q). A digest of the protocol: as §1
For a further experiment, the target named is PUM1 PUF domain R1-YTR (Homo sapiens, UniProt Q14671 828-1176, S863Y;R864T;Q867R). The gist of the method: as §1
A further experiment addresses PUM1 PUF domain R4-SRI (Homo sapiens, UniProt Q14671 828-1176, N971S;H972R;Q975I). A digest of the protocol: as §1
A further experiment concerns the target PUM1 PUF domain R4-RWP (Homo sapiens, UniProt Q14671 828-1176, N971R;H972W;Q975P). A digest of the protocol: as §1
The target in a further experiment is T2, PUM1 PUF domain R6-MWS (Homo sapiens, UniProt Q14671 828-1176, N1043M;Y1044W;Q1047S).
T2 sequence: T1 sequence with Q216M, R217W, R220S
A digest of the protocol: as §1

Another experiment deals with PUM1 PUF domain R8-RYS (Homo sapiens, UniProt Q14671 828-1176, N1122R;Q1126S). A digest of the protocol: as §1
For the next experiment, the target named is PUM1 PUF domain R3-RSP (Homo sapiens, UniProt Q14671 828-1176, C935R;R936S;Q939P). The gist of the method: as §1
Another experiment addresses T3, PUM1 PUF domain R6-CFI (Homo sapiens, UniProt Q14671 828-1176, N1043C;Y1044F;Q1047I).
T3 sequence: T1 sequence with Q216C, R217F, R220I
The gist of the method:
as §1

Where a chain is given by its changes, count along the chain named.

For the sequence “GGCUAGAACUAGUGGAUCCCCCGGCGCCCGGCGGCUCGAGCCCGGGUAAGUGUAAAUGGUCUGCAUGCCGCCGGGCGCCAUGCCUGCAGGUCGACUCUAGAAAACAUG”, the binding signal with PUM1 PUF domain R1-TGE is 2.92 log2 enrichment (interaction score).

As for “GGCUAGAACUAGUGGAUCCCCCGGCGCCCGGCGGCUCGAGCCCGGGUAAGUGCAAAUAGUCUGCAUGCCGCCGGGCGCCAUGCCUGCAGGUCGACUCUAGAAAACAUG”, the binding signal in the experiment with PUM1 PUF domain R6-QRR is 5.8 log2 enrichment (interaction score). With “GGCUAGAACUAGUGGAUCCCCCGGCGCCCGGCGGCUCGAGCCCGGGUAAGUUUAAAUAGUCUGCAUGCCGCCGGGCGCCAUGCCUGCAGGUCGACUCUAGAAAACAUG”, in the experiment with PUM1 PUF domain R7-RRQ, the binding signal was 5.4 log2 enrichment (interaction score). As to “GGCUAGAACUAGUGGAUCCCCCGGCGCCCGGCGGCUCGAGCCCGGGUAAGUGUAAAUUGUCUGCAUGCCGCCGGGCGCCAUGCCUGCAGGUCGACUCUAGAAAACAUG”, the binding signal with PUM1 PUF domain R1-TGE is 3.46 log2 enrichment (interaction score); in the experiment with PUM1 PUF domain R1-YTR it was 6.22 log2 enrichment (interaction score).

Take “GGCUAGAACUAGUGGAUCCCCCGGCGCCCGGCGGCUCGAGCCCGGGUAAGUGUAUAUAGUCUGCAUGCCGCCGGGCGCCAUGCCUGCAGGUCGACUCUAGAAAACAUG”: in the experiment with PUM1 PUF domain R4-SRI, the binding signal is 1.38 log2 enrichment (interaction score). Turning to “GGCUAGAACUAGUGGAUCCCCCGGCGCCCGGCGGCUCGAGCCCGGGUAAGUGUAAAUAGUCUGCAUGCCGCCGGGCGCCAUGCCUGCAGGUCGACUCUAGAAAACAUG”, the binding signal in the experiment with PUM1 PUF domain R4-RWP was 5.93 log2 enrichment (interaction score); with PUM1 PUF domain R6-MWS, 5.31 log2 enrichment (interaction score); with PUM1 PUF domain R6-QRR, 6.35 log2 enrichment (interaction score); in the experiment with PUM1 PUF domain R8-RYS, 4.4 log2 enrichment (interaction score); in the experiment with PUM1 PUF domain R4-SRI, 3.08 log2 enrichment (interaction score). In the case of “GGCUAGAACUAGUGGAUCCCCCGGCGCCCGGCGGCUCGAGCCCGGGUAAGUGUAAAUCGUCUGCAUGCCGCCGGGCGCCAUGCCUGCAGGUCGACUCUAGAAAACAUG”, the binding signal with PUM1 PUF domain R1-YTR is 6.08 log2 enrichment (interaction score). For “GGCUAGAACUAGUGGAUCCCCCGGCGCCCGGCGGCUCGAGCCCGGGUAAGUGUAAUUAGUCUGCAUGCCGCCGGGCGCCAUGCCUGCAGGUCGACUCUAGAAAACAUG”, in the experiment with PUM1 PUF domain R3-RSP, the binding signal is 4.96 log2 enrichment (interaction score).

“GGCUAGAACUAGUGGAUCCCCCGGCGCCCGGCGGCUCGAGCCCGGGUAAGUGUAAGUAGUCUGCAUGCCGCCGGGCGCCAUGCCUGCAGGUCGACUCUAGAAAACAUG”: the binding signal with PUM1 PUF domain R3-RSP was 1.39 log2 enrichment (interaction score). Take “GGCUAGAACUAGUGGAUCCCCCGGCGCCCGGCGGCUCGAGCCCGGGUAAGUGAAAAUAGUCUGCAUGCCGCCGGGCGCCAUGCCUGCAGGUCGACUCUAGAAAACAUG”: the binding signal with PUM1 PUF domain R6-MWS is 2.78 log2 enrichment (interaction score); with PUM1 PUF domain R6-CFI, 5.68 log2 enrichment (interaction score). “GGCUAGAACUAGUGGAUCCCCCGGCGCCCGGCGGCUCGAGCCCGGGUAAGCGUAAAUAGUCUGCAUGCCGCCGGGCGCCAUGCCUGCAGGUCGACUCUAGAAAACAUG”: the binding signal with PUM1 PUF domain R8-RYS was 6.43 log2 enrichment (interaction score).

The values above are taken from publication PMC8384837, “Expanding the binding specificity for RNA recognition by a PUF domain”.
